Reference: PubChem BioAssay (NCATS)
Records with an inconclusive call do not appear. Values without a mark were called inactive. Calls of active or inactive are those of the source. The call rests on the fitted dose curve; in most records, active means well fitted activation curve with a large enough effect; inconclusive means small, poorly fitted or top-dose-only effect; inactive means no such curve, though single readings can be large or run the other way. Numbered stars: 1 amine (or outer) side, 2 acyl side, 3 side chain; on linkers, the order of the positions; unused ones are H or OH. Square brackets hold non-standard residues; d marks the D form. Peptide text beside a SMILES is read from it. X10 = O=C(C(CC(O)CO)O[*:1])[*:2]; NMeV = CN[CH](C(=O)O)C(C)C; NMeA = CN[CH](C)C(=O)O; βAla = NCCC(=O)O

Target: Cellular tumor antigen p53 (Homo sapiens) (UniProt P04637)
Experiment: Primary qHTS for small molecule compounds that upregulate eGFP-tagged delta133p53alpha (in N-terminal) cells. (AID 2060322); further: nearly all actives have a fitted effect of over 75% in size;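 on activation: series mostly up to about 56 µM; 0% = DMSO vehicle and 100% = reference activator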
Conditions: NCI-H358 eGFP-delta133p53alpha fluorescence, 24 h; activation: stronger effect = higher value
Procedure, shortened: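 NCI-H358 cells pre-induced 24 h with 10 ng/ml doxycycline for eGFP-delta133p53alpha, plated dox-free and exposed 24 h at 37C to titrated compounds. Fixed, Hoechst-stained; gated GFP peak intensity by laser scanning cytometry, normalized to DMSO (0%) and 57.5 uM 5-azacytidine (100%).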
Potency means the concentration at half of the fitted maximal effect.

Sequence of Cellular tumor antigen p53 (Homo sapiens) (P04637 whole entry, looked up): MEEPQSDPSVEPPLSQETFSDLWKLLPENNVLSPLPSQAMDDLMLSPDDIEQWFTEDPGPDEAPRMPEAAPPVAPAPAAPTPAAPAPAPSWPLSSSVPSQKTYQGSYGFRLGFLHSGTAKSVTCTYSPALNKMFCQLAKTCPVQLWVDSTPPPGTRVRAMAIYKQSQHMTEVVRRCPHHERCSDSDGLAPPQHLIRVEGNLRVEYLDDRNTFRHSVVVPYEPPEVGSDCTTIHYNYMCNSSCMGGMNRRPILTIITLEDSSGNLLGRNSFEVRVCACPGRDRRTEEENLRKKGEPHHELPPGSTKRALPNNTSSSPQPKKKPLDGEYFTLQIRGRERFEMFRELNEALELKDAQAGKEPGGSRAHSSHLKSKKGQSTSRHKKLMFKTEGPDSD

Compound | activation | Potency
C=C[C@@](C)(CCC=C(C)C)O[C@@H]1O[C@H](CO[C@@H]2OC[C@H](O)[C@H](O)[C@H]2O)[C@@H](O)[C@H](O)[C@H]1O | -11.5% | –
O=C(/C=C/c1ccc(O)cc1)OC[C@@]1(O)C=C[C@@H]2C(C(=O)O)=CO[C@@H](O[C@@H]3O[C@H](CO)[C@@H](O)[C@H](O)[C@H]3O)[C@@H]21 | -4.46% | –
CC1CC(C(O)C(C)(C)O)OC2CC3(C)C4(C)CCC5C(C)(C)C(=O)CCC5(C)C4CCC3(O)C12O (configuration not stated) | -11.5% | –
CC1=CCC2C(C)(C)CCCC2(C)C1CC12OC1C(O)C(CO)=CC2O (configuration not stated) | -16.8% | –
COc1cc(O)cc(C)c1C(=O)OC1C(CO)OC(n2ccc(=O)[nH]c2=O)C1OC(C)=O (configuration not stated) | -6.11% | –
CCOC(=O)C1(CCOc2ccccc2)CCN(Cc2ccc(O)c(Cl)c2)CC1 | 3.67% | –
C=CC1(C)CC2CCC3C(C)(C(=O)O)CCCC3(C)C2=CC1=O (configuration not stated) | -16% | –
COc1ccc([C@@]2(O)c3c(ccc(CC=C(C)C)c3O)NC(=O)[C@@H]2OC)cc1 | -19.1% | –
CC(=O)O[C@@H]1CC2C(/C=C(\C)C(=O)[C@@]3(O)C[C@@H](C)[C@H](OC(=O)c4ccccc4)C3/C=C/1C)C2(C)C (some centres not stated) | -10.7% | –
CCC(C)C1NC(=O)C2CCCN2C(=O)C(CC(O)CO)OC(=O)CCNC(=O)C(C)N(C)C(=O)C(C(C)C)N(C)C1=O (configuration not stated) (cyclo([X10]PI[NMeV][NMeA][βAla]); configuration not given here) | -16% | –
CCn1nnnc1NCc1ccc(C(C)C)cc1 | 3% | –
CC1=C2C3OC(=O)C(C)C3(O)CCC2(C)CCC1=O (configuration not stated) | -20.5% | –
C=C1C2CCC3C(CCC4[C@@]3(C)CCC[C@@]4(C)C(=O)O)(C2)[C@@H]1OC(=O)/C(C)=C\C (some centres not stated) | -8.93% | –
NC(=O)Nc1cc(-c2cccc(F)c2)sc1C(=O)NC1CCCNC1 (configuration not stated) | – | 19 µM (active)
CC(=O)Nc1ccc(S(=O)(=O)Nc2cc(C)on2)cc1 | 11.9% | –
COc1cc(C)c(C(=O)OC2C(C)OC(OC3CCC(C)C4C3C=C(C)C3/C(C)=C\CC/C(C)=C/C5(C)C=C(C(=O)O)C(C)CC56OC(=O)/C(=C(\O)C34C)C6=O)C(O)C2O)c(OC)c1 (configuration not stated) | 10.7% | –
C/C(=C\CO[C@@H]1O[C@H](CO[C@H]2OC[C@](O)(CO)[C@H]2O)[C@@H](O)[C@H](O)[C@H]1O)C(C)(C)O | -5.34% | –
